High-throughput results as filed in PubChem BioAssay.
A selection: hits, their analogues and other compounds. The true share with any hit is near 4%.
D1 antagonist – human D1 dopamine receptor antagonism. P21728. HEK293 TREx D1 cells, calcium flux, dopamine EC80; hits give low values. activity change, negative = inhibition, % at 10 µM. hit rate 3.2% among 360,000. AID 504652; in the data active means activity change below about -30%; further: on the % scale 0 is the no-effect control and ±100 the full control effect
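Tetracycline-induced HEK293 T-REx cells with force-coupled D1 receptor were loaded with a no-wash calcium dye. Compound was added after a 10 s baseline and read kinetically for 180 s; EC80 dopamine was then added and calcium flux followed another 180 s.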
TRHR agonist – agonists of human TRH receptor | activation, % at 2 µM | P34981 | hit rate 0.18% among 360,000 | TRHR cells, calcium flux fluo-8, FDSS agonist mode; further: 0% is about no effect
Target sequence (P34981 whole entry, looked up): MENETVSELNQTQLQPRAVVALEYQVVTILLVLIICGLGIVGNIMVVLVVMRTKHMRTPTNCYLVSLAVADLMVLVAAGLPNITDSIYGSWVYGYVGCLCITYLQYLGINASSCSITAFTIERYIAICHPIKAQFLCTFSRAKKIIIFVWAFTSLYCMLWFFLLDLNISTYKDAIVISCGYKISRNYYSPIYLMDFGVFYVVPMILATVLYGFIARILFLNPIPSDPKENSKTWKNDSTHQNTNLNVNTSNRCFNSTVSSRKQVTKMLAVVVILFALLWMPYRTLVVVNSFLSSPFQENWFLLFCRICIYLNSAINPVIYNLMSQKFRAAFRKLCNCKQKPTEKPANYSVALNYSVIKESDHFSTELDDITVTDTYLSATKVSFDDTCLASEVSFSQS
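Agonist-mode FDSS calcium read (Ex 480/Em 530, 1 s cycles) in 1536-well TRHR cells with fluo-8 dye, after 10-cycle baseline and 23 nL compound addition; TRH at EC20 (10 nM final) added afterwards for the enhancer phase.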
TRHR PAM – allosterically enhances the human TRH receptor; P34981; TRHR cells, fluo-8 calcium fluorescence, EC20 TRH enhancement; enhancement, % at 2 µM; hit rate 0.66% among 360,000; AID 493056; in the data active means enhancement above about 30%; further: 0% is about no effect
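Enhancer read-out: after compound pinning and an initial kinetic agonist-mode read, an EC20 of TRH (10 nM final) was injected and fluo-8 calcium signal (Ex 480/Em 530) followed at 1 s/cycle for 100 cycles in TRHR-expressing cells.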
D1 ag – agonists of human D1 dopamine receptor; P21728; HEK293 T-REx D1 cells, calcium flux, agonist mode; activation, % at 2 µM; hit rate 1% among 360,000; AID 504660; further: 0% is about no effect
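Tetracycline-induced HEK293 TREx D1 cells, force-coupled to calcium signalling, were dye-loaded with a no-wash calcium kit. Compound was pin-added after a 10 s baseline. Fluorescence was read kinetically at 1 cycle/s for 180 s, with calcium rises flagged as agonism.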
D1 potentiator – enhances dopamine response at the human D1 receptor; P21728; HEK293 TREx D1 cells, calcium flux, dopamine EC20 potentiation; potentiation, % at 10 µM; hit rate 0.036% among 360,000; in the data active means potentiation above about 30%; further: 0% is about no effect
GRP78 ERSR act – ER stress response induction in glioma | hit rate 0.02% among 420,000 | U87-MG GRP78 promoter luciferase reporter, 16 h | AID 602332 | Potency, µM, inactives show at the highest dose activation, most hits filed as activators; active means well fitted activation curve with a large enough effect; further: potency means the concentration at half of the fitted maximal effect; series mostly up to about 76 µM; % of control where 0% means no effect; nearly all actives have a fitted effect of over 35% in size
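ERSR induction read as luciferase luminescence (Bright-Glo, 10 min at room temperature) in stably transfected human U87-MG glioma cells exposed to compounds for 16 h, using GRP78 as sensor.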
Starred values were filed as active, the others as inactive; . = not tested or not shown; ! = a repeat was not active. Unless noted, no stated cut-off is given here; in the data, active means activation above about 30%; inactive means the rest.

SMILES	D1 antagonist	TRHR agonist	TRHR PAM	D1 ag	D1 potentiator	GRP78 ERSR act
CC(=O)N1CCC(N(Cc2ccco2)C(=O)Nc2ccc(Br)cc2F)CC1	6	2	41*	-1	-3	0%
COc1ccc(/C=C2\SC(=O)NC2=S)cc1OC	2	12	6	32*	5	8%
O=C(N/N=C/c1ccc(Cl)s1)c1ccccc1[N+](=O)[O-]	2	0	0	1	0	-1%
COc1ccc(N2CCN(c3ncnc4onc(C)c34)CC2)cc1	-36*	1	-9	21	-9	2%
Cc1[nH]c2ccccc2c1C(=O)C(=O)N1CC(C)OC(C)C1 (configuration not stated)	1	0	-3	1	1	-5%
CN(C)CCCNC(=S)NCC(c1ccc(Cl)cc1Cl)c1c[nH]c2ccccc12 (configuration not stated)	-40*	2	-2	61*	-4	-15%
O=C(NCCc1csc(-c2cccnc2)n1)c1ccccc1	-47*!	0	0	0	3	-3%
CC(=O)c1cccc(Nc2cc(C)nc3c(C)cccc23)c1	-66*	-4	8	0	-5	1%
CCn1cc(C(=O)Nc2ccc(C)cc2[N+](=O)[O-])c(C)n1	.	.	.	.	.	11%
S=C(NCCN1CCOCC1)N/N=C/c1c2ccccc2cc2ccccc12	-3	5	-3	32*	1	-4%
CC(=O)NCC(=O)NNC1CC(=O)N(c2cccc(Cl)c2)C1=O (configuration not stated)	7	1	2	1	31*	-2%
CN1C(=S)SC(/[N+]([O-])=C/c2c(F)cccc2Cl)C1(C)C (configuration not stated)	5	0	-8	1	0	-5%
CCC(C)(C)NC(=O)C(c1cccs1)N(CC1CCCO1)C(=O)Cn1nnc2ccccc21 (configuration not stated)	3	-1	38*	0	0	-2%
COc1ccc(NC(=O)COC(=O)CC2CC3CCC2C3)c([N+](=O)[O-])c1 (configuration not stated)	-97*	0	3	4	-2	-2%
O=C(Cc1ccccc1)NCC(=O)OCC(=O)c1cccc([N+](=O)[O-])c1	-13	-1	-3	1	-5	0%
Brc1cc(Br)cc(CN2CCSCC2)c1	8	0	-3	1	0	-1%
Cc1cc(=O)oc(C)c1C(=O)N[C@@H]1CCCCNC1=O	3	0	5	2	-3	-6%
COc1ccc(/C=C/C(=O)c2ccc(O)cc2)cc1COc1ccc(F)cc1	7	2	2	5	-9	3%
CCn1cc(C(=O)NCc2ccccc2Cl)c(=O)c2cc(S(=O)(=O)N3CCOCC3)ccc21	-21	0	-9	0	0	-1%
CCCn1cc(S(=O)(=O)c2ccc(C)cc2)c(=O)c2cc(F)c(N3CCCC3)cc21	-6	0	0	1	-1	-2%
O=c1c2cc(Cl)ccc2nc(-c2ccc(Cl)c(Cl)c2)n1O	-45*	17	9	88*	-10	-1%
CCCNc1c(NS(=O)(=O)c2ccc(OC)c(OC)c2)c(=O)oc2ccccc12	5	0	-8	3	0	-1%
COc1ccc(C(C[N+](=O)[O-])c2c(C)cc3ccccn23)cc1 (configuration not stated)	6	2	0	1	-6	2%
COc1cccc2c(=O)cc(C)n(CC(=O)Nc3ccc(Br)cc3)c12	-9	0	-3	6	0	-5%
Cc1onc(-c2c(F)cccc2Cl)c1C(=O)c1ccc(F)cc1	-55*	0	-8	8	0	-2%
CN1C/C(=C\c2ccc(N3CCOCC3)cc2)C(=O)/C(=C/c2ccc(N3CCOCC3)cc2)C1	8	21	-6	46*	-4	8%
O=C(COc1ccccc1)NCC1(N2CCCCC2)CCCCC1	-66*	0	5	-1	3	-2%
